# Assay outcomes deposited in PubChem by several laboratories.
# A selection: hits, their analogues and other compounds. The true share with any hit is near 3.6%.
# HSF1 activator – increases HSF-1 driven luciferase reporter signal | NIH3T3-HGL HSF-1 luciferase reporter, MG132, 8 h; 100% = twice DMSO control signal | activation, % at 9 µM | 300,000 compounds, 1.7% hits;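 active = mean replicate activation of at least 50% with a set share of replicates each reaching 50%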;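 note: 0% = median of the neutral control wells and 100% = twice that signal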
# TWEAK-Fn14 inh – blocks TWEAK-Fn14 interaction in a reporter cell assay. inhibition, % at 10 µM. 360,000 compounds, 2% hits. AID 1159606. TWEAK-stimulated Fn14 reporter cells, luciferase luminescence, 8 h; in the data active = inhibition above about 50%
# HSF1 inh – HSF1 inhibition | NIH3T3-HGL HSE-luciferase, MG132-induced, luminescence 8 h; active compounds read low | activity change, negative = inhibition, % at 7.5 µM (by protocol) | 300,000 compounds, 0.77% hits;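 active = more than half of replicate wells show activity change below -50%, luminescence cut by over half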;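 note: luciferase reports HSF-1 transcriptional activity via heat shock element; 0% = median of DMSO wells and -100% = zero luminescence signal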
# TROY signal inh – blocks TROY-dependent signaling in reporter cells; AID 1347056; 360,000 compounds, 0.98% hits; inhibition, % at 10 µM; Q293 LMP1-TROYcd NF-kB luciferase reporter, 4 h;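 active = compounds whose plate-normalised and pattern-corrected inhibition of the luciferase reporter signal at the single screening dose is 50% or more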
# LGR2 antag – blocks bursicon-induced cAMP signaling via Drosophila LGR2; AID 720647; 380,000 compounds, 0.35% hits; inhibition, % at 9.99 µM; HEK293 LGR2, CRE-luciferase, bursicon-stimulated, 4 h;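 active = drop in luminescence signal, shown as inhibition above about 50% in the replicate tests, limit read from the data, passing the limit was not always enough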;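 note: agonist challenge used bursicon conditioned medium at about half maximal strength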
# LMP1 NFkB inh – reduces LMP1-driven NF-kappaB luciferase signal | LMP1-induced NF-kappaB luciferase reporter cells, luminescence | inhibition, % at 12.5 µM | 350,000 compounds, 0.69% hits; in the data active = inhibition above about 41%;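 note: 0% = neutral control wells and 100% = reference inhibitor control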
# The depositor's hits bear a star; u = inconclusive; x = not tested or not shown.
SMILES,HSF1 activator,TWEAK-Fn14 inh,HSF1 inh,TROY signal inh,LGR2 antag,LMP1 NFkB inh
CCN(CC)c1ccc(C=Nc2cccc(S(=O)(=O)N3CCOCC3)c2)c(O)c1,x,2,x,10,20,-1
CCCC(=O)Nc1ccc(C#Cc2ccccc2)cc1,61*,-74,28,-70,x,-10
C=CCn1c(-c2ccc(OC)cc2)nc2ccccc21,10,57*,13,x,x,-4
COC(=O)c1sccc1NC(=O)Nc1cccc(OC)c1,6,-28,6,-51,-29,-6
CCc1ccc(/C(C)=N/NC(=O)CNC(=O)/C=C/c2ccco2)cc1,2,66*,-5,1,x,-6
CCCNC(=O)[C@@H]1[C@@H](CO)[C@@H]2Cn3c(ccc(C4=CCCC4)c3=O)[C@H]1N2CCC(F)(F)F,x,x,x,x,9,x
Cc1noc(C)c1NC(=O)N(C)C[C@H]1Oc2c(NC(=O)c3cnccn3)cccc2C(=O)N([C@@H](C)CO)C[C@@H]1C,x,x,x,x,13,x
C[C@H]1CN([C@@H](C)CO)C(=O)c2cc(C#CCc3ccccc3)cnc2O[C@H]1CN(C)C(=O)C1CC1,x,x,x,x,12,x
Cc1cc2n(n1)SC(Nc1cccc3ccccc13)N2 (configuration not stated),u,19,41,20,x,-13
CCc1c(C)c2ccc(O)c(CN(C)C)c2oc1=O,1,-16,-3,-16,x,3
CC(C)(C)c1nc(NC(=O)Nc2ccccc2)sc1Br,5,61*,7,23,2,-23
COc1ccc(CN(C)C[C@@H]2OCCCC[C@H](C)Oc3ccc(NC(=O)Nc4cccc5ccccc45)cc3C(=O)N([C@@H](C)CO)C[C@@H]2C)cc1,x,x,x,x,6,x
O=C1OC(c2ccccc2)(c2cc(Br)ccc2O)c2ccccc21 (configuration not stated),x,56*,x,74*,24,-2
COc1ccc(-c2csc(NC(=O)CSc3nc(SC)ns3)n2)cc1,71*,69*,24,54*,10,-2
COCCNC(=O)C(c1ccc(C)cc1)N(C(=O)CCC(=O)Nc1ccccn1)c1ccccc1C (configuration not stated),78*,8,27,-7,-15,-1
CC(=O)N1CCN(Cc2nc3cc(NC(=O)COc4cccc(C)c4)ccc3n2C)CC1,-21,28,-1,7,13,6
Cc1ccc(OCc2nc(C#N)c(N3CCN(Cc4ccccc4)CC3)o2)cc1,2,103*,7,-8,x,5
O=C(C1CCC1)N1CC(=O)N2[C@H](C1)[C@H](c1ccc(C#Cc3cccc(F)c3)cc1)[C@@H]2CO,x,x,x,x,-3,x
O=c1c(-c2ccc(Cl)cc2)coc2c(CN3CCCCC3)c(O)ccc12,-13,4,-2,-25,0,-5
COc1ccc(-c2nnc(Nc3ccc(CC(N)=O)cc3)c3ccccc23)cc1,57*,-10,28,10,-10,-3
COc1ccc(NC(=O)c2cnn(-c3ccccc3)c2C)cc1,31,50*,17,-15,x,19
C=CCN(c1ccc(C(=O)Nc2ccc3c(c2)OCO3)cc1)S(C)(=O)=O,5,-15,-6,-2,-15,-4
O=C(C[C@H]1CC[C@H]2[C@@H](COC[C@H](O)CN2S(=O)(=O)c2ccccc2)O1)NCc1ccc(-c2ccccc2)cc1,x,x,x,x,-3,x
COc1ccc2c(CC(=O)N3CCc4ccccc43)coc2c1,104*,-32,76,-18,x,-52
CC1=[N+](C)c2c(ccc3cccnc23)C1(C)C,x,78*,x,45,u,20
SMILES,HSF1 activator,TWEAK-Fn14 inh,HSF1 inh,TROY signal inh,LGR2 antag,LMP1 NFkB inh
C=CCOc1cccc(C(=O)/C=C2/C(=O)Nc3ccccc32)c1,236*,30,158,29,5,6
O=C(Nc1nc2ccccc2s1)Nc1ccc(F)cc1F,50*,0,36,-42,-92,-38
CCCC(=O)Nc1ccc2c(c1)OC[C@H](C)N(Cc1ccccc1)C[C@H](C)[C@@H](OC)CN(C)C2=O,x,x,x,x,10,x
N#CC1=C(N)Oc2cc(N)ccc2C1c1ccccc1Cl (configuration not stated),-71,41,-61*,-6,16,-5
O=c1c(-c2ccccc2Cl)coc2c(CN3CCCCC3)c(O)ccc12,-10,64*,-6,3,11,-7
O=C1Nc2ccc(Br)cc2/C1=C/C(=O)c1ccccc1,x,55*,x,11,11,-1
COc1ccccc1CN1CCCC(CN(CCN(C)C)C(=O)C2CCCC2)C1 (configuration not stated),-71,-11,-62*,8,6,8
COc1ccc(NCc2nnc(SCc3ccc(Cl)cc3)n2-c2ccccc2)cc1,5,16,-8,60*,15,4
Nc1nc2ccccc2n1/N=C/c1ccc([N+](=O)[O-])s1,99*,-4,58,-28,4,2
CC=Cc1ccc2n(c1=O)C[C@H]1[C@H](CO)[C@@H](C(=O)NCCC)N(C(=O)c3cccnc3)[C@@H]21 (mixture of isomers),x,x,x,x,-14,x
Cc1cc2ccccc2cc1C(=O)c1ccccc1,x,-29,x,-29,-2,-1
Cc1ccc(NC(=O)c2ccccc2F)nc1,36,12,12,-26,x,1
COc1cccc(NC(=O)N2CC3(C2)[C@H](c2ccccc2)[C@@H](CO)N3C(=O)C2CCC2)c1,x,x,x,x,12,x
COC(=O)C1=C(C)NC2=C(C(=O)CC(C)(C)C2)C1c1cn(Cc2ccc(Br)cc2)nc1-c1ccccc1 (configuration not stated),74*,3,37,11,x,10
O=S(=O)(Nc1c(F)cccc1F)c1ccc(Cl)nc1,3,10,-4,86*,-5,6
O=C(Nc1nc(-c2ccccc2)cs1)c1ccccc1NS(=O)(=O)c1ccc(F)cc1,14,88*,-4,50,u,u
CCOC(=O)N1C2=NC(C(=O)OC)=C(C(=O)OC)[C@@H]3N(C)c4ccc(OC)cc4[C@]23C[C@H]1C(=O)OC,-55,-1,-44,-7,3,0
Cc1ccc(S(=O)(=O)Nc2cccc3cccnc23)c([N+](=O)[O-])c1,220*,99*,161,79*,0,13
CCC(=O)N1C[C@@H](C)[C@@H](OC)CN(C)C(=O)c2ccc(NC(=O)c3ccno3)cc2OC[C@@H]1C,x,x,x,x,16,x
Cc1ccc(/C=C2\Oc3cc(OC(=O)N4CCOCC4)ccc3C2=O)cc1,92*,5,32,-24,5,3
COc1cc2[nH]c(=S)nc(NCc3cccs3)c2cc1OC,123*,4,61,15,-3,0
COc1ccc(Cl)c2sc(N(CCN(C)C)C(=O)CCS(=O)(=O)c3ccc(C)cc3)nc12,7,-3,4,-51,0,-8
C[C@@H]1CN([C@H](C)CO)C(=O)Cc2cc(NC(=O)Cc3ccccc3)ccc2O[C@H]1CN(C)S(=O)(=O)c1ccc(Cl)cc1,x,x,x,x,-4,x
